# From PubChem BioAssay (EPA / NIEHS)
# Records with an inconclusive call do not appear. The source made the active and inactive calls. Rule for the calls, unless noted: active = hit-call score of the fitted dose curve at least 0.9, where 1 is the maximum; inconclusive = response in the unintended direction; inactive = score below 0.9.
# Legend:
# [1] = target: zebrafish Thyroid Hormone Receptor alpha (TRa), thraa (gene 30670) (UniProt Q98867); assay: ATG_zfTRa_XSP2: Attagene TRANS-FACTORIAL Multi-Species (XSP1) HepG2 Assay for zebrafish Thyroid Hormone Receptor alpha (TRa) (AID 2283832);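 note: actives raise zebrafish TRa-Gal4 reporter transcript above DMSO baseline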
# Sequence of zebrafish Thyroid Hormone Receptor alpha (TRa), thraa (gene 30670) (Q98867 whole entry, looked up, the tested form may be a part): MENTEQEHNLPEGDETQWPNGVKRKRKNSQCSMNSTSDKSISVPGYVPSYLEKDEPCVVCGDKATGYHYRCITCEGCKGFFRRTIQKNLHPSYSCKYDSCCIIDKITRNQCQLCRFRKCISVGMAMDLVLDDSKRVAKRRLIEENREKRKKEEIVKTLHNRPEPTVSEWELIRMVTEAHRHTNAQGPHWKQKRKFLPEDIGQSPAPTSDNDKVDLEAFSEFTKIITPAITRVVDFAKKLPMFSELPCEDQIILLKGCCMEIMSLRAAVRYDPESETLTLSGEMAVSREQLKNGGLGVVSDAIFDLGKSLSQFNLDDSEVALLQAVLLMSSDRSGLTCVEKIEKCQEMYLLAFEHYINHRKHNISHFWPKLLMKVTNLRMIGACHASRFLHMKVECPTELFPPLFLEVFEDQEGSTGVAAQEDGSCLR
# Summary of the method: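 Readout is reporter mRNA induction, quantified by RT-PCR and capillary electrophoresis with fluorescent labelling, after 24 h compound exposure of transiently transfected HepG2 cells carrying NR-Gal4 chimera reporters. Activity fitted upward relative to DMSO.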
# [2] = system: zebrafish Peroxisome Proliferator-activated Receptor gamma (PPARg), gene 557037; assay: ATG_zfPPARg_XSP2: Attagene TRANS-FACTORIAL Multi-Species (XSP2) HepG2 Assay for zebrafish Peroxisome Proliferator-activated Receptor gamma (PPARg) (AID 2283833);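 note: reporter mRNA from a zebrafish PPARg GAL4 chimera measured by RT-PCR and capillary electrophoresis; actives increase reporter signal over DMSO so AC50 reflects activation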
# Summary of the method: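 Cell-based transactivation of a chimeric zebrafish PPARg-GAL4 receptor was assessed in transiently transfected HepG2 cells after 24 h of treatment. Reporter mRNA induction, detected fluorescently after RT-PCR, was analysed in the positive direction against DMSO.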
# [3] = system: turtle Thyroid Hormone Receptor, alpha (TRa), gene 101949057; assay: ATG_trTRa_XSP2: Attagene TRANS-FACTORIAL Multi-Species (XSP1) HepG2 Assay for turtle Thyroid Hormone Receptor, alpha (TRa) (AID 2283834);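 note: hits raise reporter mRNA over the DMSO baseline so AC50 marks activators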
# Summary of the method: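 Gain-of-signal reporter transcription measured in transiently transfected HepG2 at 24 h post-dose. Fluorescent RT-PCR products were resolved by capillary electrophoresis and compared with DMSO vehicle.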
# [4] = ATG_M_61_XSP2: Attagene TRANS-FACTORIAL Multi-Species (XSP2) HepG2 Assay for M61 Transcription Factor (Internal Marker) (AID 2283835; active = hit-call score of the fitted dose curve at least 0.9, where 1 is the maximum; inactive = score below 0.9;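 note: reporter mRNA of an internal background marker read by RT-PCR and capillary electrophoresis; active means a rise in signal above the DMSO baseline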)
# Summary of the method: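 Transient MRTU transfection of human HepG2; 24 h chemical dosing with 3 nM 6-alpha-fluorotestosterone + 1.5 nM norgestrel added for AR stimulation. RNA isolated, RT, PCR, FAM-labelled, HpaI cut, CE read. Positive direction vs DMSO.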
# [5] = target: zebrafish Thyroid Hormone Receptor beta (TRb), thrb (gene 30607) (UniProt Q9PVE4); assay: ATG_zfTRb_XSP2: Attagene TRANS-FACTORIAL Multi-Species (XSP1) HepG2 Assay for zebrafish Thyroid Hormone Receptor beta (TRb) (AID 2283836)
# Sequence of zebrafish Thyroid Hormone Receptor beta (TRb), thrb (gene 30607) (Q9PVE4 whole entry, looked up): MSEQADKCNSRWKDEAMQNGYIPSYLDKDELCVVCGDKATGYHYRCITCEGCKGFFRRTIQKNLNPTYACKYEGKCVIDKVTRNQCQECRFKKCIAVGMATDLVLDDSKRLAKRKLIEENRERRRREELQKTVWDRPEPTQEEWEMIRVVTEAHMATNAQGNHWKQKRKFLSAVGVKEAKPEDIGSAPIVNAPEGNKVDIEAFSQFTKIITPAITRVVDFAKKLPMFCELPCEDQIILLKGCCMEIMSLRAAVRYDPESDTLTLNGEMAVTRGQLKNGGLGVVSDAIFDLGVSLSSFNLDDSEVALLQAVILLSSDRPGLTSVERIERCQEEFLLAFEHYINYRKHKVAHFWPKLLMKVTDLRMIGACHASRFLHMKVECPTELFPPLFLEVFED
# Summary of the method: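 Reporter transcripts were measured by RT-PCR with fluorescent primer extension and capillary electrophoresis, 24 h after chemical dosing of transiently transfected HepG2 cells. Activity was scored as upward signal versus DMSO baseline.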
# [6] = ATG_XTT_Cytotoxicity_XSP2: Cytotoxicity Assessment in the Attagene TRANS-FACTORIAL Multi-Species (XSP2) HepG2 Assay (AID 2283837)
# Summary of the method: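 XTT-based cell number read-out in human HepG2 liver cells carrying transfected reporter units, measured 24 h after chemical dosing. Activity is signal loss versus DMSO baseline.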
# [7] = target: human Thyroid hormone Receptor alpha (TRa), THRA (gene 7067) (UniProt P10827); assay: ATG_hTRa_XSP2: Attagene TRANS-FACTORIAL Multi-Species (XSP2) HepG2 Assay for human Thyroid hormone Receptor alpha (TRa) (AID 2283838)
# Sequence of human Thyroid hormone Receptor alpha (TRa), THRA (gene 7067) (P10827 whole entry, looked up, the tested form may be a part): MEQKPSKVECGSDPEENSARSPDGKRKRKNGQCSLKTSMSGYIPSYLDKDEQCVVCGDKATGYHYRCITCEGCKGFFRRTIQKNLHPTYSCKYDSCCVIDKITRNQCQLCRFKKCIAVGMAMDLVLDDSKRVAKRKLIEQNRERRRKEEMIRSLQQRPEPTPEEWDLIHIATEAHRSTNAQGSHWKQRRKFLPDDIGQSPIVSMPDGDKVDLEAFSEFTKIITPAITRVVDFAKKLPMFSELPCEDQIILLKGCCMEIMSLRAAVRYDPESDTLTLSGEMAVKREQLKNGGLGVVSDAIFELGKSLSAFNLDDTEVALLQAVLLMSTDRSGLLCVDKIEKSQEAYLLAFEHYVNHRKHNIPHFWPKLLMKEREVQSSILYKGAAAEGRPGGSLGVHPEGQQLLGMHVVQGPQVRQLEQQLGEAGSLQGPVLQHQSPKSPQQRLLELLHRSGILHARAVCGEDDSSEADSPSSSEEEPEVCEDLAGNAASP
# Summary of the method: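 Gain-of-signal in reporter mRNA, relative to DMSO, after 24 h dosing of transfected HepG2; quantitation by RT-PCR fragment analysis on capillary electrophoresis.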
# [8] = target: frog Thyroid hormone Receptor alpha (TRa), thra-a (gene 397942) (UniProt P15204); assay: ATG_frTRa_XSP2: Attagene TRANS-FACTORIAL Multi-Species (XSP2) HepG2 Assay for frog Thyroid hormone Receptor alpha (TRa) (AID 2283839)
# Sequence of frog Thyroid hormone Receptor alpha (TRa), thra-a (gene 397942) (P15204 whole entry, looked up, the tested form may be a part): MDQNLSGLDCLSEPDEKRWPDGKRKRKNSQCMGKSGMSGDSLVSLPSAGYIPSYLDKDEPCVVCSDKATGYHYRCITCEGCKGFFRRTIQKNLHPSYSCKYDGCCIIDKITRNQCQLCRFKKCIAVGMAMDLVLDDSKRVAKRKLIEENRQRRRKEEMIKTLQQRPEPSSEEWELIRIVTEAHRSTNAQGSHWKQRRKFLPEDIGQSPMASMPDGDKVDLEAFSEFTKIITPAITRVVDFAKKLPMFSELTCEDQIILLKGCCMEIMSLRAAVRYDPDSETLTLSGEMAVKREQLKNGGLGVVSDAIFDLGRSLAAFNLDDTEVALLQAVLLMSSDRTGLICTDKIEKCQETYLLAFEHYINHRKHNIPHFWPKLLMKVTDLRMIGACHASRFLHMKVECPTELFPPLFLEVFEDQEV
# Summary of the method: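 Frog thyroid receptor alpha was tested as an exogenous NR-Gal4 fusion in transiently transfected HepG2 cells. After 24 h chemical treatment, reporter mRNA induction was quantified by RT-PCR and capillary electrophoresis, with gain-of-signal analysed relative to DMSO.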
# [9] = target: human Thyroid hormone Receptor beta (TRb), THRB (gene 7068) (UniProt P10828); assay: ATG_hTRb_XSP2: Attagene TRANS-FACTORIAL Multi-Species (XSP2) HepG2 Assay for human Thyroid hormone Receptor beta (TRb) (AID 2283840);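 note: actives raise reporter mRNA so potency reflects agonist-like gain of signal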
# Sequence of human Thyroid hormone Receptor beta (TRb), THRB (gene 7068) (P10828 whole entry, looked up, the tested form may be a part): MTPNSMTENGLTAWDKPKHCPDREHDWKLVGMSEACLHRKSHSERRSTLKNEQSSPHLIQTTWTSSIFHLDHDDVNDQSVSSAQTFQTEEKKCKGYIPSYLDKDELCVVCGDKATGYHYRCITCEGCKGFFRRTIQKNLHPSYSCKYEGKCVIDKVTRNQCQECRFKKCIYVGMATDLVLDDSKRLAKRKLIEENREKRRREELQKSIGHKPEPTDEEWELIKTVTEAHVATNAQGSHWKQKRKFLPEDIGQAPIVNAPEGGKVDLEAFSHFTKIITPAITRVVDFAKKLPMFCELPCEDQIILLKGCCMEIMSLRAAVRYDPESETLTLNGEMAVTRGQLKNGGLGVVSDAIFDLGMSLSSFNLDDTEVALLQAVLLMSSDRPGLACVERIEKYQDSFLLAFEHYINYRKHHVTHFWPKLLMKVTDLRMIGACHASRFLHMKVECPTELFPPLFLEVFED
# Summary of the method: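 In this cell-based multiplex, HepG2 liver cells carrying transfected GAL4-UAS reporter constructs are exposed to chemical for 24 hours, then reporter transcripts are measured by RT-PCR with capillary electrophoresis, scored as gain of signal against DMSO.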
# [10] = target: PGR (gene 5241) (UniProt P06401); assay: TOX21_PR_BLA_Followup_Agonist_ratio: Tox21 HEK293 Progesterone Receptor (PR) Agonism Beta-lactamase Follow-Up Assay, Ratio (AID 2283933)
# Sequence of PGR (gene 5241) (P06401 whole entry, looked up): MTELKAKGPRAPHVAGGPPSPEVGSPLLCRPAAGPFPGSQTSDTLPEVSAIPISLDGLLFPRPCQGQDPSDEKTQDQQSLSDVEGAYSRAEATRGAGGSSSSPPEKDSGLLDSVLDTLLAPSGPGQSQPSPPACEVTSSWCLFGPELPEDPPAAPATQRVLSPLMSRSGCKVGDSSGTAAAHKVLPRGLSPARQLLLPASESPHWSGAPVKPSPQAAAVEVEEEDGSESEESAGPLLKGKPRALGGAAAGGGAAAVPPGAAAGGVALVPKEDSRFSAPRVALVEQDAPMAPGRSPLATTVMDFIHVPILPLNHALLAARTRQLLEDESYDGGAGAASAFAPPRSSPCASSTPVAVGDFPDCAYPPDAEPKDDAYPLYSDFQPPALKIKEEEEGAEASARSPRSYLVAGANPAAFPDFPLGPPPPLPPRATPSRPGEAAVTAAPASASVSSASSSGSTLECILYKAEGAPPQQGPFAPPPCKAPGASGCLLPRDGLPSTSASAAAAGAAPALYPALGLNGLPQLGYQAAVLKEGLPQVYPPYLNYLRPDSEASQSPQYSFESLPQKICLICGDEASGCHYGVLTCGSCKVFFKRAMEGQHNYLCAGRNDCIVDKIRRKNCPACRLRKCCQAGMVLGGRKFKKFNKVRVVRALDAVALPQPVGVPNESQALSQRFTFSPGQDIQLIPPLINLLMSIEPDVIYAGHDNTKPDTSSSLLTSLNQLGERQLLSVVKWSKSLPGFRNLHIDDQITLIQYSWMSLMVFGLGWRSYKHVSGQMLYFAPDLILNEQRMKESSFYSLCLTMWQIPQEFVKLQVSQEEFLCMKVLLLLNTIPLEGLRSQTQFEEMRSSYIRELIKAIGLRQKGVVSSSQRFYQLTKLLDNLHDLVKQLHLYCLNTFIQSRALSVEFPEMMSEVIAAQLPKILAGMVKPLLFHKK
# Summary of the method: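 Read-out: ratio of cleaved (ch2) to uncleaved (ch1) beta-lactamase substrate fluorescence, gain-of-signal relative to DMSO baseline. Cells: PR-UAS-bla HEK293T, 2% charcoal-stripped FBS; compound exposure 16 hr, 37C; substrate 2 hr, RT.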
# [11] = target: PGR (gene 5241) (UniProt P06401); assay: TOX21_PR_LUC_Followup_Agonist: Tox21 HEK293 Progesterone Receptor (PR) Agonism Luciferase Follow-Up Assay (AID 2283937; active = hit-call score of the fitted dose curve at least 0.9, where 1 is the maximum; inactive = score below 0.9)
# Summary of the method: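 Luminescence read-out (ONE-Glo, 30 min at room temperature) of PR-driven luciferase in HEK293-PR-A-luc cells after 16 h compound exposure at 37C; gain of signal fitted relative to DMSO baseline.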
# [12] = target: Thyroid hormone receptor alpha (Rattus norvegicus) + Thyroid hormone receptor beta (Rattus norvegicus) (UniProt P18113+P63059); assay: TOX21_TR_LUC_GH3_Agonist_Followup: Tox21 GH3 Thyroid Hormone Receptor Agonism Luciferase Follow-Up Assay (AID 2283939)
# Sequence of Thyroid hormone receptor alpha (Rattus norvegicus) + Thyroid hormone receptor beta (Rattus norvegicus) (P63059 whole entry, looked up): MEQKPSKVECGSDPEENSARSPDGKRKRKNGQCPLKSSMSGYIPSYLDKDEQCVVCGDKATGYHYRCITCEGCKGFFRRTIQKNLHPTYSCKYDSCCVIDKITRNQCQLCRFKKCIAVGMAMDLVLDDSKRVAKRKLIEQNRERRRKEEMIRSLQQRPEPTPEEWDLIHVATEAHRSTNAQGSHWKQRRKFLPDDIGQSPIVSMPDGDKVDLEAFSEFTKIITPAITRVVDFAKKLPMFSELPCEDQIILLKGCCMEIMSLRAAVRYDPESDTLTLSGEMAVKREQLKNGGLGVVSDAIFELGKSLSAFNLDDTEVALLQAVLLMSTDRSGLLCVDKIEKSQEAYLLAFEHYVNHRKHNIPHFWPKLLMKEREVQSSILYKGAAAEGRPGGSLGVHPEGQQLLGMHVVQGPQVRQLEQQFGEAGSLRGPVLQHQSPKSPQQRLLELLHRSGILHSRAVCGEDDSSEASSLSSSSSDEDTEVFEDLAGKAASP
# Sequence of Thyroid hormone receptor alpha (Rattus norvegicus) + Thyroid hormone receptor beta (Rattus norvegicus) (P18113 whole entry, looked up): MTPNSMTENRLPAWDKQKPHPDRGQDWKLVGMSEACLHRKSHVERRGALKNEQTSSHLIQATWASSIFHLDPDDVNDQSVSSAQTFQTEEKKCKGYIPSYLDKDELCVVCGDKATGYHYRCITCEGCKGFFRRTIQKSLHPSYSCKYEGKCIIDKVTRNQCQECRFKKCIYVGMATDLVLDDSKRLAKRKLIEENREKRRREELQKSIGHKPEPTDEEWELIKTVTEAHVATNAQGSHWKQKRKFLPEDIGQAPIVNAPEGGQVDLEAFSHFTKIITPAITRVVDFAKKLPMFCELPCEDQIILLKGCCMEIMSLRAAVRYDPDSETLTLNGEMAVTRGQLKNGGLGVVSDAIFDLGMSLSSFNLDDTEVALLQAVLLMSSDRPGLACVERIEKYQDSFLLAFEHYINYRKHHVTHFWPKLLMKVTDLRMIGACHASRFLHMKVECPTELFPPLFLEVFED
# Summary of the method: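 Agonist-mode confirmatory run: 15 concentrations (5 nM to 92 uM final) on GH3 rat pituitary cells, 24 h at 37C/5% CO2, T3 as positive control. Luminescence read with ONE-Glo after 30 min.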
smiles,measurement,setting,value
COC(=O)c1c(C)cc(O)c(C)c1O,outcome,[1],inactive
same,outcome,[2],inactive
same,outcome,[3],inactive
same,outcome,[4],inactive
same,outcome,[5],inactive
same,outcome,[6],inactive
same,outcome,[7],inactive
same,outcome,[8],inactive
same,outcome,[9],inactive
O=C(c1ccc(O)cc1)c1ccc(O)cc1O,outcome,[1],inactive
same,outcome,[4],inactive
same,outcome,[5],inactive
same,outcome,[7],inactive
same,outcome,[8],inactive
same,outcome,[9],inactive
CC(C)(c1cc(Br)c(OCCO)c(Br)c1)c1cc(Br)c(OCCO)c(Br)c1,outcome,[10],inactive
same,outcome,[11],inactive
CCCCCCC(O)CO (centres undefined),outcome,[12],inactive
NC(CO)(CO)CO,AC50,[12],10.6 µM (active)
